From PubChem BioAssay (NCATS)
Results filed as inconclusive are left out. Calls of active or inactive are those of the source. Calls come from the whole dose curve; as a rule, active = well fitted cell-killing curve with a large enough effect; inconclusive = small, poorly fitted or top-dose-only effect, or effect the other way; inactive = no such curve, though single readings can be large or run the other way.

Assay: Quantitative High-Throughput drug screen in 47 multiple myeloma cell lines against the NCATS MIPE library collection: KMS12PE_JCRB cell viability assay (AID 1918972); note: nearly all actives have a fitted effect of over 30% in size
Settings: KMS12PE myeloma viability, CellTiter-Glo ATP, 48 h; series mostly up to 45.8 µM
In short: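 Relative luminescence from CellTiter-Glo served as the viability signal, referenced to DMSO-treated (100%) and cell-free medium (0%) controls. Treatment lasted 48 hours at 37C with 500 cells per well.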
Potency is the fitted concentration of half-maximal effect.

| SMILES | Potency |
| --- | --- |
| CN(C)CC[C@H](CSc1ccccc1)Nc1ccc(S(=O)(=O)NC(=O)c2ccc(N3CCN(Cc4ccccc4-c4ccc(Cl)cc4)CC3)cc2)cc1[N+](=O)[O-] | 0.0235 µM (active) |
| CCOC(=O)N1CCN([N+]([O-])=NOc2cc(ON=[N+]([O-])N3CCN(C(=O)OCC)CC3)c([N+](=O)[O-])cc2[N+](=O)[O-])CC1 | inactive |
| O=C(CC12CC3CC(CC(C3)C1)C2)Nc1cccc2nc(NCCNCCO)ccc12 | 9.35 µM (active) |
| N#CC(c1ccnc(NCCc2cccnc2)n1)c1nc2ccccc2s1 (centres undefined) | 4.18 µM (active) |
| CN[C@@H]1CN(c2ccc3c(=O)c(C(=O)O)cn(-c4nccs4)c3n2)C[C@@H]1OC | inactive |
| CCC(C)SSc1ncc[nH]1 (centres undefined) | 9.35 µM (active) |
| C[C@@H]1O[C@@H](O[C@H]2CC[C@@]3(C)[C@H](CC[C@@H]4[C@H]3C[C@@H](O)[C@]3(C)[C@@H](C5=CC(=O)OC5)CC[C@]43O)C2)C[C@H](O)[C@@H]1O[C@H]1C[C@H](O)[C@H](O[C@H]2C[C@H](O)[C@@H](O)[C@@H](C)O2)[C@H](C)O1 (stereo in doubt) | 0.054 µM (active) |
| CC[C@H](C)C(=O)O[C@H]1C[C@H](O)C=C2C=C[C@H](C)[C@H](CC[C@@H](O)C[C@@H](O)CC(=O)O)[C@H]21 | inactive |
| CC[C@H](NC(=O)[C@H](C)NC)C(=O)N1C[C@@H](O)C[C@H]1Cc1c(-c2[nH]c3cc(F)ccc3c2C[C@H]2C[C@H](O)CN2C(=O)[C@H](CC)NC(=O)[C@H](C)NC)[nH]c2cc(F)ccc12 | 11.8 µM (active) |
